Experimental data from the supplement of paper PMC13380429.

System: Vero E6 infected with SARS-CoV-2
Assay: inhibition of SARS-CoV-2 cytopathic effect; higher = more antiviral protection, active = above 15
Conditions: 48 h

Measured: inhibition of SARS-CoV-2 cytopathic effect

CC(C)C(=O)SCCCCC[C@H](NC(=O)OC(C)(C)C)C(=O)NC12CC3CC(CC(C3)C1)C2
inactive: 1 nM -5.42% | 8.33 nM -0.36% | 100 nM -0.22% | 833.33 nM 2.47% | 10000 nM -6.65%

Cc1[nH]c(/C=C2\C(=O)Nc3ccccc32)c(C)c1CCC(=O)O [orantinib]
inactive: 1 nM -0.96% | 8.33 nM 2.48% | 100 nM 1.61% | 833.33 nM -0.48% | 10000 nM -0.87%

Cc1cc(C(=O)O)sc1C(N)C(=O)O (stereo not given)
inactive: 1 nM 0.31% | 8.33 nM -0.48% | 100 nM -1.39% | 833.33 nM 1.06% | 10000 nM -0.02%

O=C(NC[C@H](O)CN1CCc2ccccc2C1)c1cc(NC2COC2)ncn1
inactive: 1 nM -3.14% | 8.33 nM -1.3% | 100 nM -2.1% | 833.33 nM -3.82% | 10000 nM -1.65%

COC1(C2=NCCN2)COc2ccccc2O1 (stereo not given)
inactive: 1 nM 0.37% | 8.33 nM 1.98% | 100 nM -0.68% | 833.33 nM 1.5% | 10000 nM 1.58%

CCOC(=O)CC(=O)N1CCSC1COc1ccccc1OC (stereo not given) [moguisteine]
inactive: 1 nM -0.34% | 8.33 nM 0.03% | 100 nM -3.76% | 833.33 nM -0.38% | 10000 nM 0.52%

CNC[C@@H]1CC[C@@H](N)[C@@H](O[C@H]2[C@H](O)[C@@H](O[C@H]3OC[C@](C)(O)[C@H](NC)[C@H]3O)[C@H](N)C[C@@H]2N)O1 [micronomicin]
inactive: 1 nM 0.04% | 8.33 nM 1.42% | 100 nM 0.72% | 833.33 nM 3.66% | 10000 nM -0.03%
